# Bioassay records (PubChem)
# This is one part of a sample in which hits are shown more often than they occur.
# TbREL1 inh = TbREL1 inhibition, primary screen. TbREL1 RNA ligation, FRET fluorescence. inhibition, % at 9.66 µM. 89,000 compounds, 0.49% hits. AID 1117264;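 active = inhibition above the mean inhibition across all screened compounds plus 3 SD, cut at about 11% in these data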
# Target sequence (P86926 whole entry, looked up): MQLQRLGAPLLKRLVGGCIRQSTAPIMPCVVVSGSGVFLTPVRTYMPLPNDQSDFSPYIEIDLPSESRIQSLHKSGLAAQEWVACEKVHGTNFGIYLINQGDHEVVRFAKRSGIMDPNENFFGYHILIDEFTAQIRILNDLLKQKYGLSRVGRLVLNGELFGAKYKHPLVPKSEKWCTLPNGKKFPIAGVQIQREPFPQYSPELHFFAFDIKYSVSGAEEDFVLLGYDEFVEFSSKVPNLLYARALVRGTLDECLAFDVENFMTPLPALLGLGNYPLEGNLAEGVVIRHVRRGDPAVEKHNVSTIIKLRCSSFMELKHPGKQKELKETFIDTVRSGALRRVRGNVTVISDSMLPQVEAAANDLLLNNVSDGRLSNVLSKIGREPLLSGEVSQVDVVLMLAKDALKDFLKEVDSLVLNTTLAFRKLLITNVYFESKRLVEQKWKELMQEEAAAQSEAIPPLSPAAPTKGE
# Numbers stand for hits; – = inactive.
SMILES,TbREL1 inh
O=C(c1ccccc1)c1ccc(N2CCOCC2)cc1,–
COc1ccc(-c2nnc(SCC(=O)Nc3ccc(S(=O)(=O)Nc4cc(C)nc(C)n4)cc3)n2-c2ccc(OC)cc2)cc1,–
Cc1cc(C)n(CCC(=O)N/N=C/c2ccccc2O)n1,–
Nc1ccc2nc(-c3ccccn3)[nH]c2c1,–
CN1C2=N[C@@H](c3ccccc3)CC(=O)N2/C(=C\c2ccccc2)[C@H]1c1ccccc1,–
Cc1ccc(C(=O)NCCn2c(N)c(C#N)c3nc4ccccc4nc32)cc1,–
O=C1c2sc3nc4n(c(=O)c3c2CCC1Br)CCCCC4 (centres undefined),16
CC(=O)N1c2cc(S(=O)(=O)N3CCN(c4ccccc4F)CC3)c(Br)cc2CC1C (centres undefined),–
O=C(CCC1CCCCC1)NCCN1C2=NC[C@H](Cc3ccc(O)cc3)N2C[C@H]1Cc1ccc(O)cc1,–
C#CCOCCOCCOCCNc1nc(N2CCN(C(=O)[C@H]([C@@H](C)O)n3cc(CCCCN)nn3)CC2)nc(N2CCN(C(=O)[C@H]([C@@H](C)CC)n3cc(CCCN=C(N)N)nn3)CC2)n1,12
FC(F)(F)Oc1ccc(Cn2ccc3ccc(-c4ccc5ccn(Cc6ccccc6)c5c4)cc32)cc1,–
C=CC[C@@H](Cc1ccc(F)cc1)C(=O)OC[C@@H]1CCCN1C(=O)[C@H](CC=C)CC(=O)N[C@H](CO)Cc1ccccc1,23
CC(=O)c1ccc2c(c1)OCCOCCOCCO2,–
CN(c1ccccc1)S(=O)(=O)c1cccc(C(=O)NC2CC(C)(C)NC(C)(C)C2)c1,–
C#CCOCCOCCOCCNc1nc(N2CCN(C(=O)Cn3cc(CCCN=C(N)N)nn3)CC2)nc(N2CCN(C(=O)[C@H]([C@@H](C)O)n3cc(CCCCN)nn3)CC2)n1,–
OCc1ccnc2c(O)cccc12,–
Cc1cc(C)n(CCC(=O)N/N=C/c2ccc(Cl)c([N+](=O)[O-])c2)n1,–
CCC(C)n1c(NC(=O)c2ccccc2)c(C#N)c2nc3ccccc3nc21 (centres undefined),12
Cc1ccc(-n2c(Cc3cccs3)nnc2SCc2ccc(C#N)cc2)cc1,–
O=C(CSc1nc2ccccc2nc1N1CCCC1)N1CCN(C(c2ccccc2)c2ccccc2)CC1,–
O=C(CNCc1ccccc1[N+](=O)[O-])N1CCC2(CC1)OCCO2,–
O=C(NN1C(=O)/C(=C/C=C/c2ccco2)SC1=S)c1ccccc1O,86
O=Nc1ccc(O)c2ncccc12,–
CN1CCCN(S(=O)(=O)c2ccc3c(c2)n(C)c(=O)c(=O)n3C)CC1,–
O=C(O)c1ccccc1-c1ccccc1C(=O)NNc1ccccc1,–
SMILES,TbREL1 inh
Cc1ccc(-c2nc(C3CCCN(S(=O)(=O)c4ccc(C)c(C)c4)C3)no2)cc1 (centres undefined),–
CCOC(=O)c1oc2cccc(O)c2c1C,–
S=C(NCc1ccccc1)NCc1ccco1,–
CC(C)(C)c1ccc(-c2nnc(SCC(=O)Nc3cccc4ccccc34)n2Cc2ccco2)cc1,–
COCCN=c1scc(-c2ccco2)n1/N=C/c1ccc(O)c(O)c1O,–
O=C(NC(C(=O)O)c1ccccc1)c1ccccc1 (centres undefined),–
Oc1ccc(CCc2c(F)cccc2F)c2cccnc12,–
C[C@H]1[C@H](NC(=O)c2ccc(Cl)c(C(F)(F)F)c2)CC[C@@]23CCCN2C(=O)CCC[C@@H]13,–
CCC(C)(C)C(=O)N1CCc2cc(S(=O)(=O)N(C)Cc3ccco3)ccc21,–
CC(=O)Oc1cc(C(=O)OCC(=O)NC23CC4CC(CC(C4)C2)C3)cc(OC(C)=O)c1OC(C)=O,12
Oc1ccc(CNc2cccc(F)c2)c2cccnc12,–
Cc1ccc(C(=O)N/C(=C\c2ccc(-c3cccc([N+](=O)[O-])c3)o2)C(=O)NC(C)(C)C)cc1,–
O=C(O)c1ccccc1-c1ccccc1C(=O)Nc1cccc(Br)c1,11
COC(=O)c1ccccc1-c1c2ccc(=N)cc-2oc2cc(N)ccc12,–
C#CCOCCOCCOCCNc1nc(N2CCN(C(=O)[C@H]([C@@H](C)CC)n3cc([C@@H](N)CO)nn3)CC2)nc(N2CCN(C(=O)[C@H](CCCCN)n3cc([C@@H](N)CO)nn3)CC2)n1,–
COCCN(C(=O)COC(=O)C1=COCCO1)c1c(N)n(Cc2ccccc2)c(=O)[nH]c1=O,–
O=C(O)CC(C(=O)O)N1C(=O)/C(=C/c2ccc(-c3nc4ccccc4s3)o2)SC1=S (centres undefined),84
CCCCOCCCNC(=O)C[C@H]1C[C@@]2(C(=O)OC)C(=C[C@H](C(C)C)O[C@@H]2C2CC2)N(Cc2ccc(Cl)cc2Cl)C1=O,–
C=CC(=O)Nc1ccc(N(C)c2ccnc(Nc3ccc(N4CCN(C)CC4)cc3)n2)cc1,12
CC(=O)c1ccc(NC(=O)CSc2ccc(-c3ccco3)nn2)cc1,–
C[C@@H]1CN([C@H](C)CO)C(=O)c2cc(NC(=O)Nc3ccccc3)ccc2O[C@@H](C)CCCCO[C@H]1CN(C)S(=O)(=O)c1ccc(F)cc1,–
COc1ccc(C2Nc3ccccc3C(=O)N2Cc2ccc(C)o2)cc1COc1c(C)cccc1C (centres undefined),–
O=C(CSc1nc2ccccc2c(=O)n1-c1ccc(Cl)cc1)NNC(=S)Nc1ccccc1,–
O=C(CSc1nnc(-c2ccccc2)n1-c1ccc(Cl)cc1)Nc1ccccc1-c1ccccc1,–
CCn1c(Cc2cccs2)nnc1SCC(=O)Nc1cccc2ccccc12,–
SMILES,TbREL1 inh
COc1cc(OC)c(-c2c3cc(O)c(=O)cc-3oc3cc(O)c(O)cc23)cc1OC,20
O=c1c2c3c(sc2nc2n1CCCCC2)CCC3,–
COc1cccc(C(CC2=CCCCC2)NC(=O)C(F)(F)F)c1 (centres undefined),–
Nc1ccc2nc(-c3cccnc3)[nH]c2c1,–
Cc1cc(Nc2cccc(Br)c2)cc(=O)n1-c1cccc(Br)c1,–
O=C(Nc1nc2ccccc2s1)c1ccc(Cl)s1,–
CC(C)(N[C@@H](Cc1c[nH]c2ccccc12)C(=O)NCC(c1ccccc1)c1ccccc1)C(=O)NC1CCCCC1,–
COc1ccc(-n2c(SCC(=O)Nc3cc(C)c(NC(=O)c4ccccc4)cc3OC)nnc2-c2ccccc2F)cc1,–
O=C(CSc1nnc(NC(=O)c2ccco2)s1)Nc1ccc(F)cc1,–
COCCN(C(=O)COC(=O)c1cc2c(s1)CCC2)c1c(N)n(Cc2ccccc2)c(=O)[nH]c1=O,27
CC(C)CSc1nnc(-c2ccco2)n1C,–
O=C(CSc1nnc(-c2ccccc2)n1Cc1ccco1)Nc1ccc(Oc2ccccc2)cc1,–
CN(C(=O)[C@@H](C1CC1)[C@@H](O)c1ccc2ccccc2c1)c1ccccc1,–
Cc1cc(SCC(=O)N/N=C/c2ccc(O)c(O)c2O)c(C)cc1Br,–
CC(C)c1csc2nc3n(c(=O)c12)CCCCC3,–
CCOc1ccc(C(=O)Cc2ccc3oc(C(=O)O)cc3c2)c(O)c1,–
